Experimental findings from PubChem BioAssay (NCATS) are described below.

Inconclusive results are not listed. Activity calls are given as the source filed them. Calls come from the whole dose curve; as a rule, active = well fitted curve in the direction sought with a large enough effect; inconclusive = small, poorly fitted or top-dose-only effect, or another doubt; inactive = no such curve, though single readings can be large; an effect the other way counts as inactive or inconclusive.

In experiment [1] the target is Nuclear receptor subfamily 1 group I member 3 (Homo sapiens) (UniProt Q14994). In words: qHTS for Constitutive Androstane Receptor (CAR) Antagonist screened against the NCATS CANVASS Library (AID 1347372).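 Note: cells stimulated with 50 nM CITCO agonist so inhibition reflects antagonism; luciferase from CYP2B6 promoter reporter driven by hCAR in HepG2 cells.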 The following applies: HepG2-hCAR-CYP2B6 luciferase, CITCO-stimulated antagonist mode; series mostly up to 46.1 µM. The method, boiled down:
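HepG2-CYP2B6-hCAR double-stable cells plated, 4hr attach; cpd pin-transferred; CITCO 50 nM final; 24hr 37C/5% CO2; CellTiter-Fluor 1hr (fluorescence), then ONE-Glo luminescence.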

Experiment [2] shares this target. The experiment can be described thus: qHTS for Constitutive Androstane Receptor (CAR) Agonist screened against the NCATS CANVASS Library (AID 1347373).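 Note: every well also contained 1.5 µM PK11195 alongside the test compound.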 The note with it: HepG2-hCAR-CYP2B6 luciferase reporter, ONE-Glo luminescence; series mostly up to 46.1 µM. The method, boiled down:
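HepG2-hCAR-CYP2B6 cells, 2500/well, attached 4hr; cpd + PK11195 1.5uM final; 24hr 37C 5% CO2. CellTiter-Fluor viability read, then ONE-Glo luminescence for CAR activation.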

Experiment [3] in a line: qHTS for Hypoxia signaling pathway (HIF-1) agonists against the NCATS CANVASS Library (AID 1347375). The note with it: HRE-bla ME-180 cells, HIF-1 beta-lactamase reporter, 17 h; series mostly up to 38.3 µM. The method, boiled down:
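ME-180 HRE-bla reporter cells; 2,000/well, 0.5% dialyzed FBS; cpd added after 5 h, 17 h 37C/5% CO2; CCF4-AM 2 h RT; FRET 460/530 nm; CellTiter-Glo viability same wells, 30 min.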

The nature of experiment [4]: 10-beta competent E. coli microbial cell viability qHTS against the NCATS CANVASS Library (AID 1347376). The following applies: E. coli 10-beta viability, BacTiter-Glo ATP luminescence, overnight; series mostly up to 46.1 µM. The method in brief:
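E. coli 10-beta, 0.2 OD; cpds 11-pt; o/n 37C, 5% CO2; BacTiter-Glo 20 min RT; luminescence (ATP) = viable cells. Daunomycin ctrl.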

The nature of experiment [5]: DH5-alpha competent E. coli microbial cell viability qHTS against the NCATS CANVASS Library (AID 1347377). The following applies: BacTiter-Glo ATP luminescence, overnight; series mostly up to 46.1 µM. The method, boiled down:
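qHTS, 11-pt; E. coli DH5-alpha, 0.2 OD; o/n 37C/5% CO2; BacTiter-Glo, 20 min RT; luminescence.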

Experiment [6] can be described thus: qHTS for H2AX Agonists against the NCATS CANVASS Library (AID 1347378).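 Note: phospho-H2AX S139 level in CHO-K1 lysates by TR-FRET emission ratio.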 The note with it: CHO-K1 H2AX phosphorylation, HTRF TR-FRET, 3 h; series mostly up to 76.9 µM. The method, boiled down:
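Signal is the 665/620 nm emission ratio from europium cryptate and d2 antibody pair, rising with S139-phosphorylated H2AX. CHO-K1 cells saw test agents for 3 hr at 37C; detection ran 24 hr at room temperature.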

A short description of experiment [7]: qHTS for Inflammasome Signaling Inhibitors: IL-1-beta AlphaLISA screen against the NCATS CANVASS Library (AID 1347379).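 Note: human THP-1 cells primed with LPS then triggered with ATP; secreted IL-1B measured as AlphaLISA emission at 615 nm; lower signal means less IL-1B release which is the wanted effect.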 The following applies: THP-1 LPS/ATP, IL-1B AlphaLISA secretion, 16 h; series mostly up to 57.5 µM. The method, boiled down:
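THP-1 cells pretreated 1 hr with compound (up to 57.5 uM final), then stimulated with LPS (250 ng/mL final) and ATP (1.25 mM final). Secreted IL-1B measured by AlphaLISA after 16 hr; glyburide as positive control.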

The nature of experiment [8]: Inflammasome Signaling qHTS Counterscreen: IL-1-beta AlphaLISA counterscreen against the NCATS CANVASS Library (AID 1347381).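 Note: cell-free check with purified IL-1β in medium and no THP-1 cells.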 The following applies: Purified IL-1beta AlphaLISA signal interference counterscreen; series mostly up to 57.5 µM. The method in brief:
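Cell-free interference check: compounds added to medium spiked with 4 pg purified IL-1β. Anti-IL-1β acceptor beads (6 ug/mL) with 0.6 nM biotinylated antibody added for 1 h at RT, then streptavidin donor beads (24 ug/mL) for 30 min in the dark. AlphaLISA read at 680/615 nm.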

A short description of experiment [9]: Cytotoxicity qHTS for assessment of Hepg2 cells membrane integrity screened against the NCATS CANVASS Library (AID 1347387). The following applies: HepG2 LDH release (CytoTox-ONE) fluorescence, 5 h; series mostly up to 46.1 µM. The method in brief: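 qHTS, 11-pt conc. series, 0.59 nM - 46 uM final; HepG2 2000 cells/well, overnight attachment; 5 hr compound exposure 37C/5% CO2; CytoTox-ONE, 10 min RT; fluorescence ex560/em590 = LDH from damaged membranes.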

A short description of experiment [10]: qHTS for Activators of p53 Stress Response Pathway screened against the NCATS CANVASS Library (AID 1347388). The following applies: p53RE-bla HCT-116, beta-lactamase reporter, 16 h; series mostly up to 46.1 µM. The method, boiled down:
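Beta-lactamase reporter driven by p53 response elements in HCT-116 cells, read as the 460 nm/530 nm emission ratio after CCF4 loading, following 16 h of exposure to an 11-point series. Cell viability was measured in the same wells by CellTiter-Glo luminescence.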

The nature of experiment [11]: qHTS assay for small molecule disruptors of mitochondrial membrane potential screened against the NCATS CANVASS Library (AID 1347389). Note: potency is the fitted concentration of half-maximal effect; nearly all actives have a fitted effect of over 60% in size. The note with it: HepG2 mitochondrial membrane potential, m-MPI red/green ratio, 1.5 h. The method in brief:
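HepG2, 2,000 cells/well, attached overnight; compound 1 hr, 37C, 5% CO2; Mito-MPS dye 30 min, 37C; fluorescence 535 nm (monomer) and 590 nm (aggregate); decreased 590/535 ratio = depolarization.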

Experiment [12] in a line: qHTS for activators of Nrf2/ARE signaling pathway screened against the NCATS CANVASS Library (AID 1347391). Note: nearly all actives have a fitted effect of over 60% in size. The note with it: ARE-bla HepG2, beta-lactamase reporter, 16 h; series mostly up to 46.1 µM. The method, boiled down: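 Plate ARE-bla HepG2 cells at 2000/well and let them settle 5 h. Pin-transfer compounds in DMSO, incubate 16 h at 37C. Load CCF4 for 2 h at room temperature and read blue/green fluorescence.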

A short description of experiment [13]: qHTS for activators of dead-cell proteases activity screened against the NCATS CANVASS Library (AID 1347392).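 Note: luminescence from protease leaking out of membrane-damaged cells cleaving impermeant substrate; rising signal means more cytotoxicity.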 The following applies: HepG2 cytotoxicity, dead-cell protease luminescence, 5 h; series mostly up to 46.1 µM. The method in brief:
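Compounds are pin-transferred onto attached HepG2 cells, giving 11 final concentrations. After 5 h at 37C, AAF-aminoluciferin reagent is added and luminescence is recorded at room temperature.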

Experiment [14] in a line: qHTS for inhibitors of ER calcium dysfunction: SERCaMP assay screened against the NCATS CANVASS Library (AID 1347393).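 Note: lower secreted reporter signal means inhibitor of ER calcium depletion; nearly all actives have a fitted effect of over 40% in size.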 The following applies: SH-SY5Y GLuc-SERCaMP (Gaussia luciferase released on ER calcium loss) secretion, thapsigargin, luminescence; series mostly up to 76.6 µM. The method in brief: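 Thapsigargin-induced ER calcium depletion drives GLuc-SERCaMP secretion from SH-SY5Y cells; compounds given 16 h beforehand were scored by lowered coelenterazine luminescence after 4 h challenge.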

Experiment [15] in a line: Vero-766 cells viability qHTS against the NCATS CANVASS Library: Counterscreen for Zika virus inhibition assay (AID 1347394). Note: nearly all actives have a fitted effect of over 60% in size. Note: potency is the fitted concentration of half-maximal effect. The following applies: Vero 766 viability, CellTiter-Glo luminescence, 72 h; series mostly up to 46.1 µM. The method, boiled down: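 Counterscreen for toxicity: Vero 766 cells exposed 72 h to an 11-point compound series, viability by CellTiter-Glo.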

The nature of experiment [16]: Viability qHTS for inhibitors of the SERCaMP assay screened against the NCATS CANVASS Library (AID 1347400). Note: nearly all actives have a fitted effect of over 70% in size. The note with it: SH-SY5Y SERCaMP cells viability, CellTiter-Glo, 48 h; series mostly up to 92.2 µM. The method in brief: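 SH-SY5Y SERCaMP MJH297 cells, 1000/well; 4 h settle, 37C/5% CO2; pin-transferred cpds; 48 h; CellTiter-Glo lum. Pos ctrl bortezomib 0.0001 - 4.6 uM.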

Experiment [17] can be described thus: Redox Reaction Profiling qHTS: Assay Interference Panel against the NCATS CANVASS Library (AID 1347401). The note with it: resazurin-DTT redox cycling, fluorescence, 15 min; series mostly up to 57.1 µM. The method, boiled down: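 Cell-free redox surrogate: 5 uM resazurin + 200 uM DTT, 50 mM HEPES pH 7.3/50 mM NaCl; cpds pinned, 11-pt qHTS; Ex525/Em598 read t0 and t=15 min, dark.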

The nature of experiment [18]: qHTS for Hypoxia signaling pathway (HIF-1) antagonists against the NCATS CANVASS Library (AID 1347374).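 Note: HRE-bla ME-180 cells stimulated with cobalt chloride to stabilize HIF-1alpha; nearly all actives have a fitted effect of over 60% in size.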 The note with it: HRE-bla ME-180 cells, HIF-1 beta-lactamase reporter, CoCl2; series mostly up to 38.3 µM. The method, boiled down:
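HRE-bla ME-180 cells in medium with 0.5% dialyzed FBS received compounds (11-point series) plus CoCl2 (60 uM addition stock) for 17 hrs at 37C. Beta-lactamase activity read with CCF4 (405 nm ex, 460/530 nm em); CellTiter-Glo viability measured in same wells.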

Experiment [19] in a line: qHTS for Antimalaria activity screened against the NCATS CANVASS Library (AID 1347380).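 Note: Plasmodium falciparum strain Dd2 asexual parasites grown in red blood cells; nearly all actives have a fitted effect of over 40% in size.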 The following applies: P. falciparum Dd2 growth, SYBR Green fluorescence, 72 h; series mostly up to 28.7 µM. The method, boiled down:
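Dd2 strain, infected erythrocytes 2.5% Hct final / 0.3% parasitemia. 11-pt qHTS titration, 72 h, 37C, 5% O2, 5% CO2. Lysis buffer + SYBR Green, 18 h, fluorescence 485/535 nm.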

Experiment [20] is described as follows: qHTS for inhibitors of Wild type Zika virus screened against the NCATS CANVASS Library (AID 1347396).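 Note: ATP luminescence of surviving cells so rescue from viral cell killing.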 The following applies: Vero cells, Zika virus CPE, CellTiter-Glo, 72 h; series mostly up to 45.9 µM. The method, boiled down:
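Using ATP-based luminescence (CellTiter Glo), this screen scores rescue of Vero 766 cells from wild-type Zika killing at 72 h post-infection. Compounds are tested in a concentration series.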

Chain of Nuclear receptor subfamily 1 group I member 3 (Homo sapiens) (Q14994 whole entry, looked up): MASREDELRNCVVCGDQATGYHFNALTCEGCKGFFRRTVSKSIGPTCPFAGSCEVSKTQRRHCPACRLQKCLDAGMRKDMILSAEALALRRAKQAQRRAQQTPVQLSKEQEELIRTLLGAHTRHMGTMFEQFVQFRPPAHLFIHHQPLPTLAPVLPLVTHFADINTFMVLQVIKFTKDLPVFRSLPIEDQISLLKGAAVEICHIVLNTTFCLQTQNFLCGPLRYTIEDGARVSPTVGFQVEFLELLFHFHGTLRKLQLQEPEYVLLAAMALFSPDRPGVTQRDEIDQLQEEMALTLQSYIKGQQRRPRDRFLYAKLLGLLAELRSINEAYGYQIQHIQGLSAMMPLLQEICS

In the case of `C=C(C)[C@@H]1CC[C@]2(C(=O)O)CC[C@]3(C)[C@H](CC[C@@H]4[C@@]5(C)CC[C@H](O)C(C)(C)[C@@H]5CC[C@]43C)[C@@H]12`, the molecule was classed as inactive in experiment [1], in experiment [2], in experiment [3], in experiment [4], in experiment [5] and in experiment [6]. Also, the molecule was called inactive in experiment [7], in experiment [8], in experiment [9], in [10], in experiment [12] and in experiment [13]. Besides, the outcome in experiment [14], in experiment [16] and in experiment [17] was inactive. The Potency was 18.6 µM (active) in [11] and 33.1 µM (active) in [15].

As to `O=c1c(O)c(-c2ccc(O)c(O)c2)oc2cc(O)ccc12`, the molecule was called inactive in experiment [1], in experiment [2], in [18], in experiment [3], in experiment [6] and in experiment [7]. Besides, the call in experiment [19], in [8], in experiment [9], in experiment [13] and in experiment [20] was inactive. The Potency in experiment [11] was 23.4 µM (active). The Potency entry in experiment [15] is “inactive”.
